Shown are actives, neighbours in structure and some others; about 9.1% of the full set was active somewhere.
M1 agonist = agonists of M1 muscarinic receptor. B-score at 10 µM. AID 626. CHO-M1 cells, Fluo-4 calcium fluorescence, agonist mode; hits give high values. hit rate 3% among 64,000;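 active means fluorescence rise, raw or as B-score row- and column-corrected plate score, outside the 99.7% band of its plate's samples, either direction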
D1 allo mod = D1 dopamine receptor (human) allosteric modulation. P21728. HEK293 D1, CRE-luciferase, dopamine EC30 potentiation; actives deviate in either direction. B-score at 10 µM. hit rate 5.9% among 58,000. AID 641;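 active means luminescence count or its row- and column-corrected plate score outside the 99.7% band of the plate's sample wells, on either side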
Target sequence (P21728 whole entry, looked up): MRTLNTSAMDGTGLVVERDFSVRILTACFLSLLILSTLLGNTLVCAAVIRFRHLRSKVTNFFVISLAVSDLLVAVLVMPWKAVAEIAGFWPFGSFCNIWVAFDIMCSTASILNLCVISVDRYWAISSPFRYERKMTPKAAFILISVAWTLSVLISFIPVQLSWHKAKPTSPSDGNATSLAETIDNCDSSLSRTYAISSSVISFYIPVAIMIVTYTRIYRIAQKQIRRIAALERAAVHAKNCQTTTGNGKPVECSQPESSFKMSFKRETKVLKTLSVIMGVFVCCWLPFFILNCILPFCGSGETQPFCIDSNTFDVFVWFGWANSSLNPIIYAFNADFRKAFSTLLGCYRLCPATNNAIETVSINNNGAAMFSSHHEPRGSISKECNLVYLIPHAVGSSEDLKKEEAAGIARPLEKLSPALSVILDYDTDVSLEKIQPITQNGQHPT
mHtt clearance = mutant huntingtin protein clearance. HeLa Exon1htt(103Q)mCFP, aggregate imaging; zero = plate's median compound well. inhibition, % at 1.5 µM. AID 853. hit rate 0.42% among 47,000;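 active means inhibition of aggregate fluorescence above about 70%, also judged a hit by eye on the cell image, limit read from the data, passing the limit was not always enough; inconclusive means no rule stated for this call; inactive means not judged a hit on image review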;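 further: cells exposed to compound for three days before fixation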
M1 antagonist = blocks the rat M1 muscarinic receptor response to acetylcholine; P08482; CHO-M1 cells, Fluo-4 calcium, ACh EC80 antagonist mode; hits give low values; B-score at 10 µM; hit rate 3.4% among 64,000; AID 628;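 active means calcium fluorescence response, raw or row-and-column corrected B-score, differing from the plate sample mean either way at a set confidence level, mostly lower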
M1 ag confirm = confirmation of rat M1 muscarinic receptor agonists; shares compounds with M1 agonist; hit rate 19% among 1,700; CHO-M1 cells, Fluo-4 calcium fluorescence, agonist mode; actives lie on both sides; fluorescence change (max-min) at 10 µM;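 active means fluorescence change differs from the solvent-only DMSO control mean at a set confidence level in both duplicate runs; inconclusive means differs from solvent-only control mean in just one of two runs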;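 further: an EC20 dose of acetylcholine follows compound addition during the same imaging run; raw fluorescence intensity difference in instrument units with no normalization to controls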
M4 agonist ctr = counter-screen for M1 agonists: activity at rat M4 receptor; CHO M4/Gqi5 cells, Fluo-4 calcium fluorescence, agonist mode; actives lie on both sides; fluorescence change (max-min) at 10 µM; shares compounds with M1 agonist; AID 1741; hit rate 9% among 1,700;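 active means fluorescence change differing from the plate's solvent-only control wells at 99.7% confidence in both duplicates, whether higher or lower; inconclusive means differs from solvent controls in only one of two duplicates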
Active calls of the source: *; ? = inconclusive; · = no result shown.

SMILES | M1 agonist | D1 allo mod | mHtt clearance | M1 antagonist | M1 ag confirm | M4 agonist ctr
CCCC(=O)Nc1ccc(-c2nc3cc(C)c(C)cc3o2)c(O)c1 | -0.344 | 0.27 | -15.7 | 0.73 | · | ·
Cc1nn(C(=O)c2ccccc2)c2c1C(=O)CC(C)(C)C2 | 9.72* | · | -48.8 | -0.0347 | -8.51 | ?
COc1cccc(-c2nn3c(-c4ccccn4)nnc3s2)c1 | 2.52 | · | -48.4 | -0.189 | · | ·
COc1ccc(C(=O)Nc2ccc(Cl)cc2C(=O)NCc2ccco2)cc1OC | 12.7* | -0.102 | 0.9 | -0.101 | -14.1 | -16.1
Cc1ccc(N2CC(C(=O)Nc3ccccn3)CC2=O)cc1 (configuration not stated) | 4.57* | 0.335 | -2.1 | 0.309 | ? | -80.2
CC1=C(C(=O)OCC2CCCO2)C(c2ccncc2)C2=C(CC(C)(C)CC2=O)N1 (configuration not stated) | 0.0543 | -0.667 | · | -0.628 | · | ·
CC(C)CCSc1nc(N2CCOCC2)c2c(c1C#N)CC(C)(C)OC2 | -0.922 | 0.942 | -19.1 | 1.21 | · | ·
O=C(CSc1ccc2nnc(-c3ccccn3)n2n1)N1CCN(c2ccccc2)CC1 | 3.25* | -0.51 | 26.6 | -0.585 | -8.52 | ?
O=C(CCN1C(=O)C2C3C=CC(C3)C2C1=O)Nc1c(F)cccc1F (configuration not stated) | 0.189 | -0.0178 | · | 0.168 | · | ·
COc1cccc(C(c2nnnn2Cc2ccccc2)N2CCN(C3CCCC3)CC2)c1OC (configuration not stated) | 2.85* | -3.55* | -50.8 | -1.73* | -14.1 | -34.8
N#CC1=C(N)Oc2c(oc(CO)cc2=O)C1c1cccs1 (configuration not stated) | -0.0122 | 0.273 | -55.3 | -0.476 | · | ·
Cc1cc(NC(=O)CCN2C(=O)C3C4C=CC(C4)C3C2=O)c2ccccc2n1 (configuration not stated) | 3.33* | -0.246 | · | -0.276 | -7.23 | -21.8
O=C(Nc1ccccc1)N1CC=C(c2ccc(F)cc2)CC1 | 5.41* | -0.58 | -52.9 | -3.15* | ? | ?
O=C(CSc1nnc2c3c4c(sc3ncn12)CCCC4)NCc1ccco1 | -0.143 | 0.78 | 44.9 | 0.301 | · | ·
Cc1cc(C)n(-c2ccc(C(=O)Nc3nc4ccccc4s3)cc2)n1 | -0.514 | 0.0948 | · | -0.289 | · | ·
COC(=O)c1ccc(-c2sc3nc(N4CCOCC4)c4c(c3c2N)CCCC4)o1 | 5.45* | -0.106 | · | -0.168 | 4.46 | -10.1
Cc1ccc(-n2nc(-c3cccnc3)cc2C(=O)N2CCOCC2)c(C)c1 | 19.5* | -0.0787 | · | -0.299 | ? | -26.3
c1cncc(-c2nc(-c3ccco3)cs2)c1 | 0.14 | 1.07 | · | -0.013 | · | ·
O=C(Nc1nc2nc(-c3ccccc3)cc(-c3ccccc3)n2n1)c1ccco1 | 3.81* | -2.5* | 39.9 | 0.021 | -24.1* | -57.1
c1ccc(-n2nnnc2SCCCSc2nc3ccccc3s2)cc1 | 26.8* | 0.635 | · | -0.854 | 26.4 | ?
Cn1c(CCNC(=O)c2ccco2)nc2cc(NS(=O)(=O)c3ccccc3)ccc21 | 31.7* | -0.778 | · | -0.15 | ? | -67.8
N#Cc1nc(-c2ccccc2F)oc1NCCc1ccccc1 | · | · | -0.5 | · | · | ·
Cc1ccc2nc(-c3ccccn3)cc(C(=O)NC3CCN(C)CC3)c2c1 | -2.28* | -0.868 | 6.1 | -0.177 | -20.2 | -46
COc1ccc(OC)c2[nH]c(=O)c(CCNC(=O)c3cc4ccccc4o3)cc12 | 2.54* | 0.653 | · | -1.09 | -6.8 | -22.2
CCOc1ccc(C2C(C#N)=C(N)N3C(=C2C#N)Sc2ccccc23)cc1 (configuration not stated) | 9.91* | -0.0224 | · | -0.441 | ? | ?
SMILES | M1 agonist | D1 allo mod | mHtt clearance | M1 antagonist | M1 ag confirm | M4 agonist ctr
CC1(C2(O)CC(c3ccccc3)ON2)CCCCC1 (configuration not stated) | 0.0768 | 0.0192 | · | -0.534 | · | ·
Cc1ccc(-n2ncc(C#N)c2/N=C/N2CCN(C)CC2)cc1 | 0.058 | 0.000581 | 24.5 | -0.167 | · | ·
COc1ccc(OC)c(C(c2nnnn2C2CCCC2)N2CCN(c3ccccc3)CC2)c1 (configuration not stated) | -1.66* | -0.971 | · | -0.0861 | -15.7 | -51.4
Cc1cc2oc(=O)cc(CN3CCCCC3)c2cc1C(C)C | 11* | 0.652 | · | -0.0576 | ? | -22.2
CC1=C(C#N)c2nc(N)c(C#N)c(C)c2/C1=C\c1ccccc1 | 0.23 | -0.13 | · | -0.779 | · | ·
Cc1ccc(NC(=O)CS(=O)Cc2nc(-c3ccc(C)cc3)oc2C)cc1 (configuration not stated) | · | · | 5.8 | · | · | ·
COCc1[nH]nc2c1C(c1ccccc1Cl)C(C#N)=C(N)O2 (configuration not stated) | 1.48* | · | 43.1 | 0.0453 | -8.91 | -17.9
CC1CCN(c2nc(-c3ccccc3)c(C#N)c(=O)[nH]2)CC1 | -1.33 | · | · | 0.15 | · | ·
O=C1C2CC=CCC2C(=O)N1c1ccc(Cc2ccncc2)cc1 (configuration not stated) | -3.02 | -0.602 | 7.4 | -1.07 | · | ·
COc1ccc(C2C(C(C)=O)=C(C)N=c3s/c(=C\c4cc(C)n(C)c4C)c(=O)n32)c(OC)c1 (configuration not stated) | 144* | 0.157 | -56.5 | -0.0857 | 458* | ?
CCN(CC)C(=O)Cn1cnc2sc(C(=O)Nc3cc(OC)c(OC)c(OC)c3)c(C)c2c1=O | · | · | 54.1 | · | · | ·
CC(C)C1N=C2c3ccccc3N=C(SCc3cc(=O)n4ccccc4n3)N2C1=O (configuration not stated) | -0.0833 | 0.92 | · | 1.88 | · | ·
Fc1ccc(-c2nc3nc4ccccc4nc3n2Cc2ccco2)cc1 | 0.167 | 0.324 | -12.2 | 0.0374 | · | ·
CCN=c1sc(C(=O)NCCc2ccccc2)cc(=O)n1CC | 12.1* | · | · | -2.94* | -7.17 | -14.9
O=c1c(-c2cc3ccccc3o2)[n+]([O-])c2ccccc2n1OCc1ccccn1 | · | · | -2.8 | · | · | ·
CCOc1ccc(OCC)c(-c2c(=O)n(OCc3ccccc3C(=O)OC)c3ccccc3[n+]2[O-])c1 | · | · | 24.1 | · | · | ·
COCCCn1c(-c2ccsc2)nc2c1c(=O)[nH]c(=O)n2Cc1ccccc1 | -0.0261 | 1.46 | 66.1 | 0.36 | · | ·
Clc1ccc(-c2nn3c(-c4cccc(Cl)c4)nnc3s2)cc1 | 0.00637 | · | · | 0.276 | · | ·
FC(F)(F)c1cc(-c2ccco2)nc(-n2nnc3ccccc32)n1 | 1.92 | 3.48 | · | -0.18 | · | ·
Cc1ccc(C)c2[nH]c(=O)c(CCNC(=O)c3cc4ccccc4o3)cc12 | 2.9* | 0.901 | · | -0.091 | ? | -45.1
Cc1nn(C)c(C)c1CN(C)C(=O)c1cnn2c1NC(c1ccccc1)CC2C(F)(F)F (configuration not stated) | -3.3* | -0.263 | · | -0.624 | -26* | ?
Cc1cccn2c(=O)c3cc(C(=O)N4CCN(c5ccccc5)CC4)n(C)c3nc12 | 0.125 | 0.555 | · | 0.522 | · | ·
CCOC(=O)c1cc(-c2cccs2)nn1CCC#N | -0.214 | · | · | 0.276 | · | ·
O=C(c1ccco1)N1CCN(C(=O)c2cc(-c3ccccn3)nc3ccccc23)CC1 | 3.28* | 0.668 | 0.0 | 0.458 | ? | -74.2
COc1ccc(CC(C)N2CCN(c3cccc(C(F)(F)F)c3)CC2)cc1OC (configuration not stated) | · | · | 30.0 | · | · | ·
COc1ccccc1CC(=O)NCc1ccc2c(c1)OCO2 | -0.02 | -0.778 | -3.7 | -1.86 | · | ·
